High-throughput results (PubChem BioAssay)
Shown are actives, neighbours in structure and some others; about 3.5% of the full set was active somewhere.
mHTT CaM bind – inhibitors of human mutant huntingtin-calmodulin interaction; AlphaScreen His-mHTT/GST-CaM binding, luminescence; AID 1671202; P42858; hit rate 3.6% among 190,000; inhibition, % at 15 µM
Pf apPOL block – Pf-apPOL DNA polymerase inhibition. Recombinant Pf-apPOL, molecular beacon fluorescence, 1.5 h. inhibition, % at 10 µM. hit rate 0.25% among 210,000. AID 1794808
Hits are given with their value; n = inactive; x = no result shown; + = active, no number. Cut-off read from the data, not from the text of the source: active = inhibition above about 50%; inactive = the rest.

SMILES	mHTT CaM bind	Pf apPOL block
Cc1ccc2[nH]c3c(c2c1)CC(NC(=O)CC1C=CCC1)CC3 (stereo not given)	96.8	n
Fc1ccc(C2=CSC(N=Cc3ccco3)=NN2)cc1	68.0	n
CCC(C)NC(=O)CSc1nc2n[nH]c(C)c2c(=N)n1-c1ccc(Br)cc1 (stereo not given)	75	n
O=C(NC1CC1)c1ccc(OCC2CCN(C(=O)c3ccc(F)c(Cl)c3)CC2)cc1	n	n
COc1cc(C=C2C(=O)NC(=O)NC2=O)cc(Cl)c1OCCOc1ccccc1C	n	n
COc1cccc(N2CCN(C(=O)CCc3ccc4cc[nH]c4c3)CC2)c1	n	n
Cc1cccc(C(=O)Nc2ccc3c(c2)Sc2ncccc2C(=O)N3C)c1	65	n
O=C(C1CCC1)N1CCC(CCOc2cccc(F)c2)CC1	n	n
COc1ccc(N2CCN(CCCNC(=O)C3(n4cccc4)CCCCC3)CC2)cc1	n	n
Cc1ccc2[nH]c3c(c2c1)CCCC3NCCCOc1ccccc1 (stereo not given)	100.3	n
O=c1[nH]c2ccc(Br)cc2c(=O)n1C1CCCCC1	52	n
O=C1C=CC(=NOC(=O)c2ccc([N+](=O)[O-])cc2)C=C1	n	n
CCN1C(=O)C2(SCCN2C(=O)c2cccc(F)c2)c2cc(F)ccc21 (stereo not given)	56	n
Cc1ccc(C)c(S(=O)(=O)N2CCCC(C)(C(=O)NCc3ccc(F)cc3)C2)c1 (stereo not given)	60.6	n
COc1cc(CN2CCc3nc(Nc4ccc5c(c4)OCO5)ncc3C2)ccc1OC(C)C	82.1	n
CCCC(=O)N1CCCC(c2ccnc(-c3ccc(F)cc3)n2)C1 (stereo not given)	n	n
CCN1C(=O)Cc2ccccc2C1C(=O)N1CCN(c2cccc(Cl)c2)CC1 (stereo not given)	n	n
Cc1c(C)n(CC(O)CN2CCN(Cc3ccccc3)CC2)c2ccccc12 (stereo not given)	n	n
O=c1c2ccccc2c(-c2ccc(Cl)cc2)nn1-c1cc(N2CCNCC2)ccc1[N+](=O)[O-]	98	n
S=c1[nH]nc(-c2ccccn2)n1/N=C/c1cccnc1	+	x
O=C(NCc1ccc(N2CCCC2)cc1)c1cccc(N2CCNC(c3ccccc3)C2)n1 (stereo not given)	82	n
CCCCN(C)C(=O)C1CCN(c2nccc(C)n2)CC1	n	n
NNc1nnc(-c2ccccc2)c(-c2ccccc2)n1	100.1	n
O=C1NC(=O)C2C1C1C=Cc3ccccc3N1C2C(=O)c1ccc(F)cc1 (stereo not given)	52.0	x
Oc1c(Cl)cc(Cl)cc1C=NN=Cc1cc(Cl)cc(Cl)c1O	x	n
SMILES	mHTT CaM bind	Pf apPOL block
CCCCC[C@H](C)N1C[C@@H](COCc2ccccc2)Oc2cc(N3CCC[C@H]3CO)ccc2S1(=O)=O	n	n
O=C(Nc1nc(C(=O)N2CCc3ccccc32)co1)c1cccs1	n	n
NC(=S)NN=Cc1ccc([N+](=O)[O-])s1	x	n
CSc1ccccc1C(=O)NCC1CCN(C(=O)COc2ccccc2)CC1	n	n
COc1cccc(-c2nc(C=Nc3ccc(OC)cc3[N+](=O)[O-])c(O)o2)c1	n	n
CCSc1ccc(Cc2nnc(NC(=O)c3ccc(S(=O)(=O)N(C)C)cc3)o2)cc1	61	n
COc1ccc(NC(=O)C2CC(=O)N(C)C(=Nc3ccc(Cl)c(C(F)(F)F)c3)S2)cc1 (stereo not given)	n	n
O=C(c1ccc([N+](=O)[O-])cc1)N1N=C(c2ccncc2)CC1(O)C(F)(F)F (stereo not given)	n	83
CC1CCCN(CCCNC(=O)C2CCN(c3ccc(N4CCCC4)nn3)CC2)C1 (stereo not given)	n	n
Cc1ccc(CNC(=O)c2ccc3c(c2)Sc2ncccc2C(=O)N3C)cc1	n	n
COc1ccc(N2C(=O)C3C4c5ccccc5C(C(OC)OC)(c5ccccc54)C3C2=O)cc1 (stereo not given)	n	n
Cc1cc(F)ccc1NC(=O)c1cc2n(n1)CCCN(Cc1ccccc1)C2=O	n	n
O=C(Nc1ccc(Cl)cc1)/C(=C1\Nc2ccc([N+](=O)[O-])cc2N1)[N+](=O)[O-]	n	n
COc1ccc(C(=O)N2CCc3c(c(C(=O)NCc4ccc(Cl)cc4)nn3C)C2)cc1	80.2	n
Brc1ccc2ncnc(N3CCCC3)c2c1	n	n
ClC(Cl)(Cl)CCCCn1nnc2ccccc21	100	n
OC(C#CC1(O)CCCCC1)c1ccco1 (stereo not given)	n	x
O=C(Cc1ccc(F)cc1)Nc1nnc(C2CC(=O)N(c3ccc(F)cc3)C2)o1 (stereo not given)	80.0	n
CC1=Nc2ccccc2C1=Cc1sc(=N)n(-c2nccs2)c1O	100	n
CCOc1ccc(N(CC(=O)O)S(=O)(=O)c2ccc(C)cc2)cc1	n	n
CN1C(=O)C2CCCCN2c2ccc(C(=O)N3CCN(c4cccc(Cl)c4)CC3)cc21 (stereo not given)	98.7	n
CC(=O)C1=C(C)Nc2sc(C(=O)c3cccc([N+](=O)[O-])c3)c(N)c2C1c1cccnc1 (stereo not given)	57	n
COc1cccc(-n2c(SCC(=O)N3CCCC3)nc3n[nH]c(C)c3c2=N)c1	n	n
COc1ccc(C2=N/C(=C\c3ccccc3Cl)C(=O)O2)cc1OC	n	n
Cc1nc(-c2cccc(F)c2)nc2c1CC(=O)N2Cc1cccnc1	n	n
SMILES	mHTT CaM bind	Pf apPOL block
COCC(=O)N1CCc2c(c(-c3nnc(SC)n3C)nn2C)C1	n	n
Cc1ccc(-c2n[nH]c3c2CN(C(=O)c2ccoc2)CC3)cc1	n	n
CCOC1=NN(c2ccc([N+](=O)[O-])cc2)C(=O)/C1=C/c1ccccc1OCC	n	n
Cc1ccc(N2COc3ccc(Br)cc3C2)cc1	73	n
CCOC(=O)Cn1nc(-n2cccn2)ccc1=O	n	n
CN(C)c1ccc(-c2nc3n(n2)C(c2ccccc2)C2=C(CCCC2=O)N3)cc1 (stereo not given)	n	n
CN1C(=O)C2(CCN(C(=O)NC3CCCC3)C2)c2ccccc21 (stereo not given)	n	n
COCCC1CCN(C(=O)c2ccccc2OC)CC1	n	n
CC(=O)Nc1ccc(S(=O)(=O)NCc2ccc(Cl)c(Cl)c2)cc1	n	n
CN(C)CCN(C(=O)CN1C(=O)c2ccccc2C1=O)c1nc2ccc(Cl)cc2s1	84	n
COc1ccc(C(=O)CC(=O)c2ccccc2)cc1	n	n
O=c1c2scc(-c3ccc(Br)cc3)c2ncn1Cc1ccccn1	n	n
CCOC(=O)N1CCN(S(=O)(=O)c2cc(C)c(C)cc2OC)CC1	n	n
Cc1[nH]nc(-c2ccc(F)cc2)c1NC(=O)c1cccs1	n	n
COc1cccc(Nc2ncc3c(n2)CCN(Cc2cc(OC)ccc2OC)C3)c1	n	n
CC(C)C(=O)NC(c1ccccc1)c1ccc2cccnc2c1O (stereo not given)	100	n
Cc1cc(C)c2c3c([nH]c2c1)CCC(NC(=O)C1CCCC1)C3 (stereo not given)	n	n
CCCCCCN1C[C@@H](n2cc(C3CC3)nn2)[C@H](O)C[C@@H]1c1ccc(Cl)cc1	n	n
Cc1cc(I)c(O)c(C=Nc2cc(C)ccc2O)c1	n	n
O=C1NN(c2ccc(Cl)c(Cl)c2)C(=O)/C1=C/c1ccc(-c2ccccc2C(=O)O)o1	51	n
O=C1C(Nc2cc(F)cc(F)c2)=C(N2CCOCC2)C(=O)c2ccccc21	n	n
O=C(Nc1cc(F)cc(F)c1)N1CCc2c(nc3cc(-c4ccccc4)[nH]n3c2=O)C1	n	n
CCC(C)(C(=O)NC1CCCCC1)N(CC1CCCO1)C(=O)Cc1c[nH]c2ccccc12 (stereo not given)	58	n
COc1ccccc1/C=C/C=C1\N=C(c2ccccc2Cl)OC1=O	n	n
